This is a sample that favours compounds with a hit; in the whole collection about 3.4% have one here.
PAX8 reporter: lowers PAX8-driven luciferase in RMG-I cells; RMG-I TPO-luciferase reporter, SteadyGlo, 24 h; inhibition, % at 12.6 µM; hit rate 1.2% among 360,000; AID 652154;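 active = mean replicate inhibition at least 60% with every replicate also reaching 60%; inconclusive = only one of the two criteria is met; inactive = mean below 60% and not all replicates reaching 60%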;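 also: luciferase light reporting Pax8 driven TPO promoter activity; plate controls were median of neutral control wells for no effect and mitoxantrone controls for full effect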
LGR2 antag: inhibitors of bursicon-induced Drosophila LGR2 receptor cAMP signaling | inhibition, % at 9.99 µM | hit rate 0.35% among 380,000 | HEK293 LGR2, CRE-luciferase, bursicon-stimulated, 4 h;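 active = drop in luminescence signal, shown as inhibition above about 50% in the replicate tests, limit read from the data, passing the limit was not always enough; inconclusive = probably only some replicates passing the limit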;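 also: agonist challenge used bursicon conditioned medium at about half maximal strength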
rRNA inh HTS: inhibits bacterial ribosomal RNA function over humanized ribosomes | E. coli WT GFP vs humanized-ribosome RFP mutants, fluorescence, 24 h; stronger effect = lower value; DMSO median 0, no signal -100 | GFP signal change (wild-type ribosome), % (test concentration not listed) | hit rate 1.6% among 350,000 | AID 720706;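 active = significant combined selectivity score with lowered wild-type GFP, culture density cut under 30%, mutant RFP and density less affected; inactive = any of these conditions unmet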
SIRT5 inh: sirtuin-5 (human) deacylase inhibition | Q9NXA8 | hit rate 1.1% among 330,000 | Purified SirT5, succinyl-peptide AMC, trypsin-coupled fluorescence | inhibition, % at 15 µM; in the data active = inhibition above about 15%; inconclusive = no clear call, values can overlap the other calls
Target sequence (Q9NXA8 whole entry, looked up): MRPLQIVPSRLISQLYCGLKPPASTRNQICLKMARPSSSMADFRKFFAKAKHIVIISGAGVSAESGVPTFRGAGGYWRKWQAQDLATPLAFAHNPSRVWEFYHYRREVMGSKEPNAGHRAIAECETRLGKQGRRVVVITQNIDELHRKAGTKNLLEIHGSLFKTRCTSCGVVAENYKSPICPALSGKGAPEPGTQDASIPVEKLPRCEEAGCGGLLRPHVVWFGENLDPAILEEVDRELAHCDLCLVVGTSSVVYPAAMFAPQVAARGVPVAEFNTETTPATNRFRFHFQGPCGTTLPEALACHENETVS
PGC1a acetyl inh: modulators of PGC1a acetylation | U2OS PGC1a acetylation, AlphaScreen anti-acetyl-lysine; with virally co-expressed GCN5 acetyltransferase | inhibition, % at 15.6 µM | hit rate 0.17% among 350,000;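 active = every replicate shows inhibition of at least 40%; inconclusive = mean inhibition at least 40% but some replicate below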;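 also: 0% = neutral control wells and 100% = positive control wells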
EWS-Fli block: inhibitors of EWS/Fli oncoprotein transcriptional activity. A673 NR0B1-luciferase reporter, viability-normalised. hit rate 0.67% among 350,000. inhibition, % at 12.6 µM;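 active = mean inhibition of at least 50% after viability correction, with every replicate also passing that limit; inconclusive = mean reaches 50% but only one of two replicates passes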;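 also: firefly luciferase signal divided by Alamar Blue viability fluorescence both relative to DMSO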
AID977621: wild-type E. coli growth inhibition versus H69 humanized strain – H69 mutant RFP, wild-type GFP, cherry-pick, dose response. shares compounds with rRNA inh HTS. fluorescence, 24 h. activity change, negative = inhibition at 50 µM. 1,900 tested, under 10 active. AID 977621;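 active = Wild-type ribosome reporter drop at least double the humanized mutant ribosome reporter drop, growth loss under a set limit; inconclusive = no clear call, values can overlap the other calls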;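 also: wild-type GFP and H69 mutant RFP strains grown together 50/50 in each well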
AID977628: growth of wild-type and h24-humanized E. coli strains – h24 mutant RFP vs wild-type GFP, cherry-pick, dose response. shares compounds with rRNA inh HTS. AID 977628. activity change, negative = inhibition at 50 µM. E. coli WT GFP strain growth, fluorescence, 24 h. 1,900 tested, under 10 active;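 active = compound lowering the normal-ribosome reporter at least twice as much as the humanized-ribosome reporter, growth loss under a set limit; inconclusive = no clear call, values can overlap the other calls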;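 also: wild-type GFP and h24 humanized RFP strains co-cultured 1 to 1 per well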
Numbers without * were called inactive.

For CCOC(=O)C(NCc1ccc(F)cc1)(NC(=O)c1ccccc1)C(F)(F)F (centres undefined) the results were PAX8 reporter -12.
For CC(=O)Nc1ccc2c(c1)CC(=O)N(C)C[C@@H](C)[C@@H](CN(C)C)O2 the results were rRNA inh HTS 1.
For COc1ccc2c(CC(=O)NCc3ccc4c(c3)OCO4)coc2c1 the results were LGR2 antag -6, rRNA inh HTS -25*, SIRT5 inh -4, EWS-Fli block 0, AID977621 2.3 and AID977628 inconclusive.
For COc1cccc(CN2[C@H](CO)[C@H](c3ccccc3)C23CN(C(=O)C2CCCC2)C3)c1 the results were LGR2 antag 5, rRNA inh HTS -7, SIRT5 inh 2, PGC1a acetyl inh -6 and EWS-Fli block -6.
For Cc1ccc(C(=O)Nc2cccc3[nH]c(C(F)(F)F)nc23)cc1 the results were PAX8 reporter 9, LGR2 antag -13, rRNA inh HTS -24*, SIRT5 inh -5, PGC1a acetyl inh 2, EWS-Fli block 13 and AID977621 -7.3.
`O=C(Nc1nc(-c2ccc3ccccc3c2)cs1)C1CCN(S(=O)(=O)c2cccs2)CC1` gave PAX8 reporter 8, LGR2 antag -2, rRNA inh HTS -15*, SIRT5 inh 11, EWS-Fli block 7, AID977621 -3.7 and AID977628 -1.9.
For CCCNC(=O)N(C)C[C@@H]1Oc2ncc(-c3ccc(OC)cc3)cc2C(=O)N([C@H](C)CO)C[C@@H]1C the results were LGR2 antag 5, rRNA inh HTS 0, SIRT5 inh -1, PGC1a acetyl inh -7 and EWS-Fli block -12.
Screening COc1ccccc1S(=O)(=O)N(C)C[C@@H]1OCc2ccccc2-c2c(n(C)c3ccccc23)C(=O)N([C@@H](C)CO)C[C@@H]1C returned PAX8 reporter 18, LGR2 antag 5, rRNA inh HTS -2, SIRT5 inh 6, PGC1a acetyl inh -10 and EWS-Fli block 4.
`CCOC(=O)c1c(C)[nH]c(C)c1S(=O)(=O)NCCN1CCN(c2ccccc2F)CC1` gave PAX8 reporter 5, LGR2 antag -1, rRNA inh HTS -16*, SIRT5 inh -3, PGC1a acetyl inh -9, AID977621 -6.3 and AID977628 -16.
CCOc1ccc(C(C)=O)cc1CN1C(=O)NC2(CCCCCCC2)C1=O was read as PAX8 reporter 45, LGR2 antag 12, rRNA inh HTS -40*, SIRT5 inh 0, PGC1a acetyl inh -20, EWS-Fli block -1, AID977621 -0.93 and AID977628 -17.
Cc1ccc(CC2C(=O)N(c3cc(Cl)ccn3)C(=O)C2C)cc1 (centres undefined) was read as PAX8 reporter -20, LGR2 antag -20, rRNA inh HTS -20*, SIRT5 inh -5, EWS-Fli block -16, AID977621 -20 and AID977628 inconclusive.
CCCC(=O)Nc1ccc2c(c1)OC[C@@H](C)N(CCC)C[C@H](C)[C@H](OC)CN(C)C2=O was read as PAX8 reporter -6, LGR2 antag 12, rRNA inh HTS 1, SIRT5 inh 2, PGC1a acetyl inh -24 and EWS-Fli block 0.
For COc1ccc(-c2cnc3c(c2)C(=O)N([C@H](C)CO)C[C@H](C)[C@@H](CN(C)C(=O)Cc2cccnc2)O3)cc1 the results were PAX8 reporter -16, LGR2 antag 0, rRNA inh HTS 7, SIRT5 inh 3, PGC1a acetyl inh 6 and EWS-Fli block -7.
For COc1ccc2c3c([nH]c2c1)[C@@H](CO)N(C(=O)c1ccccc1)CC31CN(C(=O)Nc2cccc(F)c2)C1 the results were LGR2 antag -9, rRNA inh HTS -6, SIRT5 inh -2 and EWS-Fli block 4.
`Cc1ccc(NC(=O)C2CCN(c3ncnc4sc(C)c(C)c34)CC2)cc1S(=O)(=O)N(C)C` gave PAX8 reporter 33, LGR2 antag 30, rRNA inh HTS 0, SIRT5 inh -2, PGC1a acetyl inh 10 and EWS-Fli block 22.
Screening CN(C)CCCN(C(=O)CCOc1ccccc1)c1nc2c(F)cccc2s1 returned PAX8 reporter 87*, LGR2 antag 16, rRNA inh HTS -14*, SIRT5 inh -4, PGC1a acetyl inh -1, EWS-Fli block 15, AID977621 -8.5 and AID977628 inconclusive.
`CCCc1sc(N/N=C/c2ccccn2)nc1-c1ccc(F)cc1` gave PGC1a acetyl inh -15.
`CC(=O)c1ccc(OCC(=O)Nc2ccc3c(c2)CCC3)cc1` gave PAX8 reporter 0, LGR2 antag -31, rRNA inh HTS -26*, SIRT5 inh 2, PGC1a acetyl inh -6, EWS-Fli block -16, AID977621 -5.5 and AID977628 -5.3.
`COc1ccc2cc(CO)c3cc(OC)c(OC)cc3c2c1` gave PAX8 reporter -18, LGR2 antag 13, rRNA inh HTS -28*, EWS-Fli block -14 and AID977621 -1.8.
C/C(=N\Nc1cccc2cccnc12)c1ccccc1O was read as PAX8 reporter -59, LGR2 antag -46, rRNA inh HTS 12, SIRT5 inh 9, PGC1a acetyl inh -5 and EWS-Fli block -11.
`COc1ccc(-c2noc(CCc3ccccc3)n2)cc1` gave PAX8 reporter -97, LGR2 antag -60, rRNA inh HTS -20*, SIRT5 inh 8, PGC1a acetyl inh -1, EWS-Fli block -82, AID977621 -0.82 and AID977628 -1.8.
For CCn1nc(C)cc1C(=O)N1CCCC(C(=O)c2ccc3ccccc3c2)C1 (centres undefined) the results were PAX8 reporter 19, LGR2 antag -5, rRNA inh HTS -20*, SIRT5 inh 1, PGC1a acetyl inh -10, EWS-Fli block -9 and AID977621 -4.3.
For O=C(Nc1cc(F)ccc1F)N1CCCCN2[C@@H](CO)[C@H](c3ccc(-c4ccncc4)cc3)[C@@H]2C1 the results were PAX8 reporter -14, LGR2 antag -3, rRNA inh HTS -19*, SIRT5 inh -6, PGC1a acetyl inh 3, EWS-Fli block -20 and AID977621 -14.
Screening CN(C)c1ccc(-c2nnn(CC(=O)Nc3ccccc3N3CCOCC3)n2)cc1 returned LGR2 antag -10, rRNA inh HTS -16*, SIRT5 inh 2, PGC1a acetyl inh 1, EWS-Fli block 6, AID977621 -8.9 and AID977628 -13.
CNc1cccnc1C=NNC(N)=S was read as PAX8 reporter 30, LGR2 antag 28, rRNA inh HTS 31, SIRT5 inh -4, PGC1a acetyl inh 2 and EWS-Fli block 20.
